The record followed here is PubChem BioAssay (EPA / NIEHS).

Inconclusive results are not listed. Active and inactive are the calls of the source. Rule for the calls, unless noted: active = hit-call score of the fitted dose curve at least 0.9, where 1 is the maximum; inactive = score below 0.9.

Read-out in test [1]: solute carrier (SLCO1B1), SLCO1B1 (gene 10599)
Nature of the test: LTEA_HepaRG_SLCO1B1: Life Technologies and Expression Analysis (LTEA) Assay for solute carrier (SLCO1B1) using HepaRG (AID 2283530). As to conditions: mRNA level, 48 h; actives raise or lower the signal. Summed up:
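Differentiated human HepaRG cells, plated 48 h, switched to serum-free induction medium and exposed in duplicate for 48 h to 8 half-log concentrations (top 100 uM) in 0.5% DMSO. SLCO1B1 mRNA by TaqMan qRT-PCR, normalized to ACTB/GAPDH/POLR2A.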

Read-out in test [2]: sulfotransferase 2A1 (SULT2A1), SULT2A1 (gene 6822)
Nature of the test: LTEA_HepaRG_SULT2A1: Life Technologies and Expression Analysis (LTEA) Assay for sulfotransferase 2A1 (SULT2A1) using HepaRG (AID 2283531). As to conditions: mRNA level, 48 h; actives raise or lower the signal. The gist of the method:
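Differentiated human HepaRG cells in serum-free induction medium were exposed for 48 h to eight half-log concentrations (top 100 uM, 0.5% DMSO). SULT2A1 mRNA was measured by qRT-PCR, normalized to ACTB, GAPDH and POLR2A, and fitted bidirectionally against DMSO.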

Read-out in test [3]: Transforming Growth Factor (TGFA), TGFA (gene 7039)
Nature of the test: LTEA_HepaRG_TGFA: Life Technologies and Expression Analysis (LTEA) Assay for Transforming Growth Factor (TGFA) using HepaRG (AID 2283532). Conditions: mRNA level, 48 h; actives raise or lower the signal. The gist of the method:
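Differentiated HepaRG cells exposed 48 hours in serum-free induction medium, 0.5% DMSO vehicle, 8-point half-log series from 100 uM, in duplicate. TGFA mRNA by TaqMan qRT-PCR, normalised to ACTB, GAPDH, POLR2A; bidirectional fit versus DMSO.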

Read-out in test [4]: Transforming Growth Factor (TGFB1), TGFB1 (gene 7040)
As to the kind of experiment: LTEA_HepaRG_TGFB1: Life Technologies and Expression Analysis (LTEA) Assay for Transforming Growth Factor (TGFB1) Transporter using HepaRG (AID 2283533). As to conditions: mRNA level, 48 h; actives raise or lower the signal. Summed up:
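Differentiated human HepaRG cells in serum-free induction medium were exposed in duplicate for 48 h to eight concentrations (top 100 uM, half-log steps, 0.5% DMSO). TGFB1 mRNA was quantified by qRT-PCR, normalized to ACTB, GAPDH, POLR2A, and fitted bidirectionally against DMSO.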

Read-out in a further test: TIMP1, TIMP1 (gene 7076)
As to the kind of experiment: LTEA_HepaRG_TIMP1: Life Technologies and Expression Analysis (LTEA) Assay for TIMP1 using HepaRG (AID 2283534).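 Note: TaqMan qRT-PCR signal normalized to ACTB GAPDH and POLR2A housekeeping genes.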 As to conditions: mRNA level, 48 h; actives raise or lower the signal. Summed up:
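Differentiated human HepaRG cells in serum-free induction medium were exposed 48 h to chemicals (8 half-log concentrations, top 100 uM, 0.5% DMSO). TIMP1 mRNA was quantified by TaqMan qRT-PCR, normalized to ACTB/GAPDH/POLR2A; bidirectional fit versus DMSO.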

Read-out in test [5]: Tumor necrosis factor receptor 1 (TNFRSF1A), TNFRSF1A (gene 7132)
As to the kind of experiment: LTEA_HepaRG_TNFRSF1A: Life Technologies and Expression Analysis (LTEA) Assay for Tumor necrosis factor receptor 1 (TNFRSF1A) using HepaRG (AID 2283535). As to conditions: mRNA level, 48 h; actives raise or lower the signal. Summed up: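 Differentiated human HepaRG cells were exposed in duplicate for 48 h in serum-free induction medium to eight concentrations (top 100 uM, half-log steps, 0.5% DMSO). TNFRSF1A mRNA was quantified by qRT-PCR, normalized to ACTB, GAPDH and POLR2A, then fitted bidirectionally against DMSO.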

Read-out in test [6]: Thyroid Hormone Responsive (THRSP), THRSP (gene 7069)
As to the kind of experiment: LTEA_HepaRG_THRSP: Life Technologies and Expression Analysis (LTEA) Assay for Thyroid Hormone Responsive (THRSP) using HepaRG (AID 2283536). Conditions: mRNA level, 48 h; actives raise or lower the signal. The gist of the method: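 Differentiated HepaRG cells treated 48 h in serum-free induction medium with 8 half-log concentrations up to 100 uM (0.5% DMSO), duplicates. THRSP mRNA by TaqMan qRT-PCR normalised to ACTB, GAPDH, POLR2A; bidirectional fit versus DMSO.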

Read-out in test [7]: UDP glucuronosyltransferase (UGT1A1), UGT1A1 (gene 54658)
As to the kind of experiment: LTEA_HepaRG_UGT1A1: Life Technologies and Expression Analysis (LTEA) Assay for UDP glucuronosyltransferase (UGT1A1) using HepaRG (AID 2283538). Conditions: mRNA level, 48 h; actives raise or lower the signal. Summed up: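 HepaRG cells, 0.5% DMSO vehicle, 48 h exposure in serum-free induction medium to 8-point half-log series topping at 100 uM, in duplicate. UGT1A1 mRNA by Fluidigm qRT-PCR, normalized to ACTB/GAPDH/POLR2A; bidirectional fit versus DMSO.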

Read-out in test [8]: X-box binding protein 1 (XBP1), XBP1 (gene 7494)
Nature of the test: LTEA_HepaRG_XBP1: Life Technologies and Expression Analysis (LTEA) Assay for X-box binding protein 1 (XBP1) using HepaRG (AID 2283540). As to conditions: mRNA level, 48 h; actives raise or lower the signal. The gist of the method:
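Differentiated human HepaRG cells in serum-free induction medium were exposed in duplicate for 48 h to eight half-log concentrations up to 100 uM in 0.5% DMSO. XBP1 mRNA was quantified by qRT-PCR, normalised to ACTB, GAPDH and POLR2A, with bidirectional fitting against DMSO.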

Test [9] in a line: LTEA_HepaRG_LDH_cytotoxicity: Cytotoxicity Assessment in the Life Technologies and Expression Analysis (LTEA) Assay (AID 2283563; active = hit-call score of the fitted dose curve at least 0.9, where 1 is the maximum;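 for AC50: LDH activity released into spent culture medium as a marker of cell death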). The gist of the method:
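Differentiated human HepaRG cells, plated 48 h beforehand, were switched to serum-free induction medium and exposed for 48 h to eight half-log concentrations (top 100 uM) in 0.5% DMSO. LDH was measured in spent medium; activity was fitted relative to DMSO vehicle.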

Read-out in test [10]: Cellular tumor antigen p53 (Homo sapiens) (UniProt P04637)
As to the kind of experiment: LTEA_HepaRG_TP53: Life Technologies and Expression Analysis (LTEA) Assay for Tumor Protein P53 (TP53) using HepaRG (AID 2283537). Conditions: mRNA level, 48 h; actives raise or lower the signal. The gist of the method:
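Read-out is TP53 transcript level by microfluidic qRT-PCR, normalised to three housekeeping genes and fitted bidirectionally against DMSO. Human HepaRG cells received compounds for 48 h, highest concentration 100 uM.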

For test [11], the target named is Cellular tumor antigen p53 (Homo sapiens) (UniProt P04637). As to the kind of experiment: TOX21_p53_BLA_p3_ratio: Tox21 HCT-116 p53 Agonism Beta-lactamase Assay, Ratio, Phase 3 (AID 2283596; active = hit-call score of the fitted dose curve at least 0.9, where 1 is the maximum). Summed up: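 HCT116 p53-bla cells (4000/well) given compound in DMSO (217-fold dilution) after 5 h, incubated 16 h at 37C. CCF4-AM substrate 2 h at room temperature; 460/530 nm emission ratio, gain fitted against DMSO.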

Test [12] in a line: TOX21_p53_BLA_p4_viability: Viability Assessment in the Tox21 HCT-116 p53 Agonism Beta-lactamase Assay, Phase 4 (AID 2283597; active = hit-call score of the fitted dose curve at least 0.9, where 1 is the maximum;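 note: hits lower the luminescence signal meaning cytotoxicity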). The gist of the method:
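HCT116 p53-bla cells (4000/well) rested 5 h at 37C, then received compounds in DMSO (217-fold dilution) for 16 h at 37C, 5% CO2. CellTiter-Glo was added after the CCF4-AM read, and luminescence was read after 30 min at room temperature.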

Test [13] deals with Cellular tumor antigen p53 (Homo sapiens) (UniProt P04637). Nature of the test: TOX21_p53_BLA_p5_ratio: Tox21 HCT-116 p53 Agonism Beta-lactamase Assay, Ratio, Phase 5 (AID 2283599; active = hit-call score of the fitted dose curve at least 0.9, where 1 is the maximum). Summed up: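 HCT-116 p53-bla cells (4000/well) plated 5 h, dosed with compound (217-fold DMSO dilution) for 16 h at 37 C; CCF4-AM substrate 2 h at room temperature. Activity is the 460/530 nm emission ratio (405 nm excitation), fitted in gain-of-signal direction versus DMSO.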

Test [14] in a line: TOX21_p53_BLA_p5_viability: Viability Assessment in the Tox21 HCT-116 p53 Agonism Beta-lactamase Assay, Phase 5 (AID 2283600; active = hit-call score of the fitted dose curve at least 0.9, where 1 is the maximum). The gist of the method: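 Cells were plated at 4000/well, rested 5 h at 37C, then given compounds in DMSO (217-fold dilution) for 16 h at 37C, 5% CO2. Following the CCF4-AM beta-lactamase read, CellTiter-Glo was added and luminescence was read after 30 min at room temperature.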

The target of test [15] is Cellular tumor antigen p53 (Homo sapiens) (UniProt P04637). As to the kind of experiment: TOX21_p53_BLA_p2_ratio: Tox21 HCT-116 p53 Agonism Beta-lactamase Assay, Ratio, Phase 2 (AID 2283592; active = hit-call score of the fitted dose curve at least 0.9, where 1 is the maximum). The gist of the method: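 HCT116 cells carrying a p53-responsive beta-lactamase reporter were plated, incubated 5 h at 37C, then dosed with compounds in DMSO (217-fold dilution) for 16 h. CCF4-AM substrate was added for 2 h at room temperature; the 460/530 nm emission ratio gave gain-of-signal activity relative to DMSO.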

The target is the same in test [16]. As to the kind of experiment: TOX21_p53_BLA_p4_ratio: Tox21 HCT-116 p53 Agonism Beta-lactamase Assay, Ratio, Phase 4 (AID 2283601; active = hit-call score of the fitted dose curve at least 0.9, where 1 is the maximum). The gist of the method:
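HCT-116 p53 beta-lactamase reporter cells (4000/well) preincubated 5 h, then compound (217-fold dilution of DMSO stock) for 16 h at 37C. CCF4-AM substrate added 2 h at room temperature; 460/530 nm emission ratio fitted upward versus DMSO.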

Test [17] is described as follows: TOX21_p53_BLA_p3_viability: Viability Assessment in the Tox21 HCT-116 p53 Agonism Beta-lactamase Assay, Phase 3 (AID 2283593; active = hit-call score of the fitted dose curve at least 0.9, where 1 is the maximum;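 note: cells exposed to compound for 16 h before reading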). The gist of the method:
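HCT116 cells, 4000/well, dosed 5 h after plating by pin transfer (217-fold dilution from DMSO stock) and incubated 16 h at 37C, 5% CO2. Viability read as ATP luminescence with CellTiter-Glo after 30 min at room temperature.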

As usually defined, the AC50 is the concentration giving half of the maximal activity seen.

Cellular tumor antigen p53 (Homo sapiens), sequence (P04637 whole entry, looked up): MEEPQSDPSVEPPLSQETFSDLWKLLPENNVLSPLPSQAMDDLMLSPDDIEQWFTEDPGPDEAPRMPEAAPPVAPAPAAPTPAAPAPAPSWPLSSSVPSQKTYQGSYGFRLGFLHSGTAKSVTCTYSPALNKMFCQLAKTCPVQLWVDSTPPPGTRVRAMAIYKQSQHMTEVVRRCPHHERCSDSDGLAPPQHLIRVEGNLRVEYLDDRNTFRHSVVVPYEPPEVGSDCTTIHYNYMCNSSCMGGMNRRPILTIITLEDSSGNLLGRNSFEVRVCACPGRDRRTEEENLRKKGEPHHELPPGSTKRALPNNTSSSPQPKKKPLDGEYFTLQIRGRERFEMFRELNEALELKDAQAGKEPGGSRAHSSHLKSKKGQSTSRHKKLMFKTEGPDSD

In the case of `CCC(C)Nc1c([N+](=O)[O-])cc(C(C)(C)C)cc1[N+](=O)[O-]` (configuration not stated), the outcome is “inactive” in test [1]; “inactive” in test [2]; “inactive” in test [3]; “inactive” in test [4]; “inactive” in the test with TIMP1, TIMP1 (gene 7076); “inactive” in test [5]. Moreover, the call in test [6] and in test [9] was inactive. Also, the results for the AC50 in test [7] and in test [8] were 13.1 µM (active) and 73.8 µM (active), respectively.
As to `CC(C)N(C(=O)COc1nnc(C(F)(F)F)s1)c1ccc(F)cc1`, the outcome was “inactive” in test [1]; “inactive” in [3]; “inactive” in [4]; “inactive” in the test with TIMP1, TIMP1 (gene 7076); “inactive” in [5]; “inactive” in [10]. The call in [7], in test [9], in test [11], in test [12], in [13] and in test [14] was inactive. Moreover, the AC50 in test [2] is 13.8 µM (active); in [8] it was 28.5 µM (active).
On to `CCc1ccc(C(=O)NN(C(=O)c2cc(C)cc(C)c2)C(C)(C)C)cc1`, for which the outcome in [1] was “inactive”; in test [2], “inactive”; in test [3], “inactive”; in test [4], “inactive”; in the test with TIMP1, TIMP1 (gene 7076) it was “inactive”; in test [5], “inactive”. Further, the call in [10], in [8], in [15], in test [11], in [12] and in test [13] was inactive. Also, in test [16], the outcome was inactive. Besides, the AC50 was 21.5 µM (active) in [6], 12.3 µM (active) in test [7] and 81.9 µM (active) in test [9].
With `COC(=O)c1ccccc1CS(=O)(=O)NC(=O)Nc1nc(OC)cc(OC)n1`, the outcome in test [15], in [17], in test [14] and in test [16] was inactive.
`COC(=O)c1ccccc1S(=O)(=O)NC(=O)N(C)c1nc(C)nc(OC)n1`: the compound was classed as inactive in test [12], in test [14] and in [16].
